Compounds with a hit are over-represented: about 11% of the library has one in this group of screens.
BAZ2B block – inhibitors of human BAZ2B bromodomain; 360,000 tested, 4.4% active; Q9UIF8; Potency, µM (series often up to 114 µM), for inactives: top-dose activity change, negative = inhibition, most hits filed as inhibitors; AlphaScreen BAZ2B-H3K14Ac peptide displacement; also: % is scaled to controls: 0 for no effect and ±100 for the full control effect; nearly all actives have a fitted effect of over 60% in size
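Complex of BAZ2B and biotin-H3K14Ac (50 nM apiece) forms over 30 min at RT, then faces library compounds up to 110 uM for another 30 min; AlphaScreen beads added, 20 min dark incubation, luminescence read.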
HP1b chromo inh – HP1-beta chromodomain-methylated histone interaction inhibition. AlphaScreen HP1-beta / biotin-H3K9me3 peptide binding. P83916. 390,000 tested, 0.56% active. Potency, µM (highest dose often 114 µM), for inactives: at the top dose activity change, negative = inhibition, hits mostly inhibitors; also: nearly all actives have a fitted effect of over 70% in size
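AlphaScreen: HP1-beta (50 nM) preformed 30 min with biotin-H3(1-18)K9me3 peptide (50 nM) in PBS pH 7.4, 0.01% Tween-20. Compound added for 30 min at RT, then streptavidin donor/nickel chelate acceptor beads (10 ug/mL) for 30 min.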
PLK1 PBD block – inhibitors of human PLK1 polo-box domain binding. P53350. 360,000 tested, 2.8% active. Plk1 PBD binding of FITC phosphopeptide, fluorescence polarization. Potency, µM, for inactives: max response, negative = inhibition, most hits filed as inhibitors; also: series mostly up to about 57 µM; % is scaled to controls: 0 for no effect and ±100 for the full control effect; nearly all actives have a fitted effect of over 65% in size
JMJD2A Tudor – inhibitors of human JMJD2A Tudor domain; O75164; AlphaScreen JMJD2A-Tudor / H3K4me3 peptide binding; Potency, µM (titrated, usually from 114 µM), without a hit: at the highest dose activity change, negative = inhibition, hits mostly inhibitors; 390,000 tested, 4.4% active; AID 504339; also: % is scaled to controls: 0 for no effect and ±100 for the full control effect; nearly all actives have a fitted effect of over 50% in size
VDR inh – vitamin D3 receptor (human) inhibition; VDR-SRC2-3 peptide fluorescence polarization, 2 h; AID 504847; Potency, µM, inactives show max response, negative = inhibition, hits mostly inhibitors; 400,000 tested, 0.93% active; P11473; also: % is scaled to controls: 0 for no effect and ±100 for the full control effect
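Compounds are added to VDR with labelled SRC2-3 coactivator peptide and held 2 h at room temperature. Inhibition of the VDR–peptide interaction is then read as a change in fluorescence polarization.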
G9a block – blocks human histone lysine methyltransferase G9a | Q96KQ7 | G9a H3K9 monomethylation, AlphaScreen, 2 h | Potency, µM (series often up to 102 µM), inactives show at the top dose activity, negative = inhibition, hits mostly inhibitors | 350,000 tested, 8.8% active | AID 504332; also: % is scaled to controls: 0 for no effect and ±100 for the full control effect; nearly all actives have a fitted effect of over 75% in size
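Enzyme 20 nM + cpd, 15 min RT; add b-H3K9 pep 500 nM / SAM 20 uM; 2 h RT; anti-H3K9me1 Ab 0.5 ug/mL + SA donor / anti-rabbit acceptor beads 20 ug/mL each, 10 min; AlphaScreen read.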
* marks the source's active call; other numbers are inactive results; ? = inconclusive; / = not tested or not shown; ! = not active in a repeat; [ ] = another dose, or the depositor's remark. Calls follow the shape of the dose curve; as a rule, active = well fitted curve in the direction sought with a large enough effect; inconclusive = small, poorly fitted or top-dose-only effect, or another doubt; inactive = no such curve, though single readings can be large; an effect the other way counts as inactive or inconclusive. Potency is read from the fitted curve at half-maximal effect.

SMILES	BAZ2B block	HP1b chromo inh	PLK1 PBD block	JMJD2A Tudor	VDR inh	G9a block
Cc1ccc(CS(=O)Cc2ccc(C(=O)NCc3ccccc3Cl)o2)cc1 (configuration not stated)	-4%	30%	-12%	-10%	11%	79µM*!
COc1cccc(C2=CC(c3ccc(OC)c(OC)c3)NC(=S)N2)c1 (configuration not stated)	?	46%	-16%	-19%	8%	/
CC(=O)c1ccc(-c2cc(C3C4C=CCC(C)C4C(=O)N3Cc3ccccc3)ccc2F)cc1 (configuration not stated)	/	8%	/	-23%	-19%	/
CC1=CC(C)(C)[N+](C)(C)c2ccc(C)cc21	?	9%	3%	?	8%	56µM*
O=C(Cc1ccccc1)NC(C(=O)O)C(O)c1ccc([N+](=O)[O-])cc1 (configuration not stated)	3%	53%	-8%	1%	-17%	-29%
CC1(C)SC2[C@@H](N=CN3CCCCCC3)C(=O)N2[C@H]1C(=O)O (some centres not stated)	/	/	/	/	-9%	5%[59 µM]
O=C1CSC(=S)N1/N=C/c1cccc(C(F)(F)F)c1	-14%	-9%	-20%	?	5%	?
CCCc1cc(=O)[nH]c2nnc(SCC(=O)Nc3nnc(CC)s3)n12	6%	7%	-9%	25µM*	-19%	-8%[12.7 µM]
Cc1ccc(C2C(C(=O)O)c3ccccc3C(=O)N2C)c(C)c1 (configuration not stated)	-1%	4%	-1%	-3%	-17%	1%
Cc1ccn2cc(-c3cccc(NC(=O)C(C)C)c3)nc2c1	-19%	15%	21µM*	?	-14%	-22%
Cc1ccc(C(C[N+](=O)[O-])c2c(-c3ccccc3O)[nH][nH]c2=O)cc1 (configuration not stated)	?	13%[57 µM]	?	-30%	22µM*	-13%[59 µM]
CC(=O)C1=C(C)N(Cc2ccccc2)C(=O)N[C@@H]1c1cccc(C(F)(F)F)c1	-19%	18%	-16%	-29%	-29%	50µM*
CC(=O)c1ccc(-c2ccc(C3C4C=CCCC4(C)C(=O)N3Cc3ccccc3)c(F)c2)cc1 (configuration not stated)	/	4%	/	-28%	-12%	/
COc1ccc(NC(=S)Nc2ccccc2C(F)(F)F)cc1	-25%	37%	-3%	-3%	-6%	-32%
CNC(=O)c1cc(C(=O)c2ccc(Cl)cc2)c[nH]1	?	33%	-7%	-18%	-7%	-6%
CCOc1ccc(C(=O)Nc2ccccc2OCc2cc(=O)n3ccccc3n2)cc1	9%	7%[57 µM]	/	-3%	21%	-7%[59 µM]
CC1(C)c2ccccc2-c2nc3ccccc3cc2C1N1CCOCC1 (configuration not stated)	/	13%	-3%	-4%	2%	/
COC(=O)c1[nH]c2cc(OC)c(OC)cc2c1NC(=O)CN1CCN(Cc2ccccc2)CC1	-4%	/	/	/	/	-9%[59 µM]
Cc1cccc(C)c1NC(=O)CN(C)C(=O)c1cccc(-n2cccc2)c1	50µM*	?	-27%	8.9µM*	-11%	50µM*
O=C(CSc1nnc2n1CCCN2)c1ccc(Cl)cc1	6%	4%	-11%	-22%	6%	-18%[59 µM]
O=C(c1cccc(S(=O)(=O)N2CCOCC2)c1)N1CCN(Cc2ccc3c(c2)OCO3)CC1	-26%	15%	-2%	-11%	-8%	40µM*
O=[N+]([O-])c1ccc(/C=N\N2CCN(c3ccc(Cl)cc3)CC2)cc1	1%	40%	-4%	-5%	-8%	-31%
COc1ccc(NC(C)c2ccccc2)cc1 (configuration not stated)	40µM*	?	-6%	50µM*	-9%	13µM*
Nc1c(Cl)ncnc1N/N=C/c1ccc2ccccc2n1	13µM*	-36%	-9%	89µM*	-6%	?
CCCCN(C(=O)c1cccc(S(=O)(=O)N2CCCC2)c1)c1c(N)n(CCC)c(=O)[nH]c1=O	8%	30%	-3%	-13%	-15%	5%[2.33 µM]
SMILES	BAZ2B block	HP1b chromo inh	PLK1 PBD block	JMJD2A Tudor	VDR inh	G9a block
CCn1c(=O)c2cc(C(=O)N3CCN(c4cccc(Cl)c4)CC3)sc2c2ccccc21	-19%	28%	/	-18%	-8%	?
CC(=O)N1CCc2c(sc(NC(=O)c3ccc([N+](=O)[O-])o3)c2C#N)C1	56µM*	?	24µM*	?	?	2.8µM*
CC(=O)Nc1ccc(NC(=O)CSc2nnc(NC(=O)C3CC(=O)N(c4ccccc4)C3)s2)cc1 (configuration not stated)	-17%	52%	-13%	-12%	21%	40µM*
O=C(/C=C/c1ccccn1)c1ccc(Br)cc1O	-30%	5%	?	-28%	-16%	?
Cc1cc(C)c(NC(=O)CSc2nnc(Cc3cccn3C)n2-c2ccc(F)cc2)c(C)c1	?	-17%	-9%	?	-18%	45µM*
O=C1C(Cl)=C(N2CCC(C(=O)O)CC2)C(=O)c2ccccc21	?	-3%	?	-26%	?	50µM*
Cc1cccc(Cn2c(=O)n(Cc3ccccc3)c(=O)c3c2c2cc(C)ccc2n3C)c1	2%	50%	/	10%	17%	-3%[59 µM]
O=C(Nc1cccc([N+](=O)[O-])c1)Nc1ccc2c(c1)CCC2	8%	15%	-4%	-36%	1%	108%
COc1c(C)cccc1C(=O)NC(=S)Nc1ccccc1N1CCCC1	?	-3%	-16%	50µM*	-4%	32µM*
COc1ccccc1CCNCc1ccc(OC)c(OCc2ccccc2)c1	?	?	-3%	3.2µM*	26%	?
O=C(COC(=O)c1ccccn1)NCc1ccc(Cl)cc1Cl	?	17%	-3%	-23%	0%	28µM*
O=C(CSc1nnc(-c2ccc(O)cc2)o1)c1ccc(Br)cc1	5%	17%	/	-7%	5%	-6%[59 µM]
CCOc1ccc(S(=O)(=O)N/N=C(\C)C2CCCCC2)cc1	1%	31%	-4%	-11%	0%	15%[59 µM]
COc1ccc(NC(C)C(=O)Nc2ccc(C(C)(C)C)cc2)cc1Cl (configuration not stated)	45µM*	-37%	-1%	?	7%	?
COc1ccccc1C(=O)Nc1ccnn1C1CCN(Cc2ccc3nonc3c2)CC1	-8%	27%	-13%	-16%	-9%	-8%

High-throughput results (PubChem BioAssay)
